The source of these data is PubChem BioAssay.

For assay [1], the target named is 6-phosphogluconate dehydrogenase, decarboxylating (Homo sapiens) (UniProt P52209). Kind of assay: inhibition of human phosphogluconate dehydrogenase – biochemical, recombinant enzyme, NADPH absorbance, primary screen (AID 1159550;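 active means at least 20% inhibition of 6-phosphogluconate dehydrogenase activity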). As to conditions: recombinant 6PGD, NADPH absorbance 341 nm; at 10 µM; stronger effect = higher value.
Assay [2] can be described thus: EMT-state selective cytotoxicity in co-culture – imaging, PC-3E GFP, TEM4-18 mCherry, primary screen (AID 1345086;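 active means compounds killing one labelled cell type while sparing the other, by normalised counts and ratio limits, not self-fluorescent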;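 on all read-outs here: cells exposed to compound for 72 h before imaging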;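 on red/green cell ratio (normalised): normalised mesenchymal count divided by normalised epithelial count so high means epithelial killing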). Particulars: PC-3E GFP / TEM4-18 mCherry co-culture, imaging cell counts, at 1 µM; for red/green cell ratio (normalised): actives lie on both sides.
The nature of assay [3]: signal quenchers or enhancers, Cy5 substrate/SSB – biochemical, NIH Clinical Collection, E. coli SSB, artefact control for HCV NS3 helicase inhibitor project (AID 743268). As to conditions: Cy5-oligo bound E. coli SSB, fluorescence interference.
Assay [4] relates to Hepatitis C virus NS3 helicase. Briefly: blockers of NS3h binding to DNA – biochemical, fluorescence polarization, NIH Clinical Collection, primary screen (AID 743270). As to conditions: NS3 helicase binding to Cy5-dT15 DNA, stronger effect = higher value, concentration not given here. A general note: Polarisation of emitted light reports the rotation of a fluorescent probe.
Assay [5] concerns the target Single-stranded DNA-binding protein (Escherichia coli (strain K12)) (UniProt P0AGE0). Briefly: SSB-ssDNA binding inhibitors – biochemical, fluorescence polarization, NIH Clinical Collection, counter-screen for HCV NS3 helicase inhibitor project (AID 743271; in the data active means inhibition above about 28%). Particulars: E. coli SSB-DNA binding, stronger effect = higher value, concentration not given here.
Assay [6] is described as follows: compounds distorting NS3 helicase fluorescence signal – biochemical, NIH Clinical Collection, artefact control for HCV NS3 helicase inhibitor project (AID 743272).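 Further: HCV NS3 helicase with a Cy5 labelled single stranded DNA probe.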 Particulars: fluorescence interference counterscreen, HCV NS3 helicase assay; stronger effect = lower value. In general terms: Counterscreens check selectivity or assay interference.
The subject of assay [7] is Neuropilin-2 / VEGF-C interaction (human). Briefly: small molecules blocking Neuropilin-2/VEGF-C interaction – biochemical, microplate binding format, z-score (AID 743281). Particulars: microplate NRP2/VEGF-C binding assay; stronger effect = lower value.
The nature of assay [8]: modulation of C. elegans fzo-1 (AID 1259413).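 Further: fzo-1 mutant C. elegans worms in liquid wells.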 As to conditions: C. elegans fzo-1 modulator screen, mean read-out; stronger effect = higher value.
The subject of assay [9] is Aerobactin synthetase IucA (Klebsiella pneumoniae hvKP1). Briefly: IucA enzyme inhibition, primary screen, biochemical, Spectrum library (AID 1346200).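 Further: 100% = wells without compound and 0% = wells lacking enzyme.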 As to conditions: malachite green pyrophosphate, A620, at 8 µM, stronger effect = lower value.
A short description of assay [10]: viability loss in pontine glioma line – cell-based, SU-DIPG-XVII, MIPE5.0, CellTiter-Glo, qHTS, dose response (AID 1347060; cut-off not given, nearly all actives have AC50 up to about 26 µM). Particulars: CellTiter-Glo ATP luminescence. On the technique in general: In ATP-based viability assays light output follows the ATP content of the culture.
Assay [11] in a line: viability loss in pontine glioma line – cell-based, SU-DIPG-XIII, MIPE4.0, CellTiter-Glo, qHTS, dose response (AID 1347061; cut-off not given, nearly all actives have AC50 up to about 37 µM;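 further: cells exposed to compound for 48 hours before readout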). As to conditions: CellTiter-Glo ATP luminescence.
Assay [12] can be described thus: viability loss in pontine glioma line – cell-based, JHH-DIPG-1, MIPE4.0, CellTiter-Glo, qHTS, dose response (AID 1347062; cut-off not given, nearly all actives have AC50 up to about 27 µM). As to conditions: JHH-DIPG-1 viability, CellTiter-Glo ATP luminescence.
Assay [13] is described as follows: viability loss in pontine glioma line – cell-based, SU-DIPG-IV, MIPE4.0, CellTiter-Glo, qHTS, dose response (AID 1347063; cut-off not given, nearly all actives have AC50 up to about 30 µM;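 further: compound exposure lasted 48 hours before the viability readout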). Particulars: CellTiter-Glo ATP luminescence.
A short description of assay [14]: viability loss in pontine glioma line – cell-based, SU-DIPG-XXV, MIPE5.0, CellTiter-Glo, qHTS, dose response (AID 1347065; cut-off not given, nearly all actives have AC50 up to about 26 µM;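 further: cells exposed to compound for 48 hours before ATP readout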). As to conditions: CellTiter-Glo ATP luminescence.
Assay [15] can be described thus: growth inhibition of DIPG cells – cell-based, MIPE4.0 library, CellTiter-Glo luminescence, qHTS (AID 1347066; cut-off not given, nearly all actives have AC50 up to about 30 µM;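 further: cells exposed to compound for 48 hours before readout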). As to conditions: SU-DIPG-VI viability, CellTiter-Glo ATP luminescence.
A short description of assay [16]: JHH-DIPG-1 glioma cell viability, MIPE5.0 library, CellTiter-Glo luminescence, qHTS (AID 1347067; cut-off not given, nearly all actives have AC50 up to about 26 µM;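 further: cells exposed to compound for 48 hours before readout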). Particulars: JHH-DIPG-1 glioma viability, CellTiter-Glo ATP luminescence.
A short description of assay [17]: growth inhibition of DIPG cells – cell-based, MIPE5.0 library, qHTS (AID 1347068; cut-off not given, nearly all actives have IC50 up to about 30 µM). Particulars: SU-DIPG-XXV viability.
Assay [18] can be described thus: MELAS cybrid and Rieske KO viability enhancers – cell-based, MELAS cybrids, Rieske KO mouse fibroblasts, CellTiter-Glo, primary screen (AID 1508586;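 active means mean z-score across replicates of 1.96 or higher in either the MELAS or the Rieske mutant cell line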;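 further: z relative to plate mean and SD of compound and empty wells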). As to conditions: low glucose.
Assay [19] addresses NAD(+) hydrolase SARM1 (Homo sapiens) (UniProt Q6SZW1). Briefly: blocking NAD cleavage by SARM1 SAM-TIR – cell lysate, NAD-Glo luminescence (AID 1508614;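 active means compound whose remaining NAD level is above about 45 nM, limit read from the data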). As to conditions: SAM-TIR HEK293T lysate NADase, at 1 µM, stronger effect = higher value.
Assay [20] has as its target Mitogen-activated protein kinase 7 (Homo sapiens) (UniProt Q13164). Kind of assay: Gal4-ERK5 driven luciferase induction – cell-based, HTS, primary screen (AID 1508626;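 active means luciferase signal above three times the same-plate solvent-only control wells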;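 further: luciferase driven by Gal4-ERK5 fusion binding five Gal4 sites before minimal TATA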). As to conditions: HeLa Gal4-ERK5 transactivation, 18 h, at 5 µM, stronger effect = higher value.
A short description of assay [21]: galactose survival enhancers in mitochondrial complex I cybrids – cell-based, galactose medium, ATP luminescence, primary screen (AID 1645843;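 active means z-score of at least 1.8 in each of two replicates, scored against plate mean and spread of sample wells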;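 further: positive z means more ATP and so rescue of galactose-driven cybrid death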). Particulars: complex I mutant cybrid cells, 72 h, stronger effect = higher value.
Where [22] appears, read: measured here: epithelial PC-3E GFP cell survival.
[23] abbreviates: measured here: mesenchymal TEM4-18 mCherry cell survival.

Several values for one entry are separate records, joined by “and”; a condition that tells them apart may be missing. Equal entries are not always repeated. Inconclusive results are not listed. Activity calls are given as the source filed them. Unless noted, how the calls were made is not given here.

Chain of 6-phosphogluconate dehydrogenase, decarboxylating (Homo sapiens) (P52209 whole entry, looked up): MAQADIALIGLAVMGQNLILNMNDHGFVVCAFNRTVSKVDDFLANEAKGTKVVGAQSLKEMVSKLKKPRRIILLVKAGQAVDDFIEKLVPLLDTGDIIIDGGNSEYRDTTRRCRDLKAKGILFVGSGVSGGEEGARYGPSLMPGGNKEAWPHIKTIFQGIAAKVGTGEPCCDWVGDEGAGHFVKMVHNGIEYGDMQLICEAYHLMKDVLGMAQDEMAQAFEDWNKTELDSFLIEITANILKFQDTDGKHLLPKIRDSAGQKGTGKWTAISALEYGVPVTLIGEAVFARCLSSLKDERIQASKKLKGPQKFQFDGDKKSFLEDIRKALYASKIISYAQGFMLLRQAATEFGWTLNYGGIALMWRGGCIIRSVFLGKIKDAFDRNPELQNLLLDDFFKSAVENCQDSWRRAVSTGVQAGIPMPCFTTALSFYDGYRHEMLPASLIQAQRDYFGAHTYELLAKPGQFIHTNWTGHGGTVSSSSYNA
Chain of NAD(+) hydrolase SARM1 (Homo sapiens) (Q6SZW1 whole entry, looked up, the tested form may be a part): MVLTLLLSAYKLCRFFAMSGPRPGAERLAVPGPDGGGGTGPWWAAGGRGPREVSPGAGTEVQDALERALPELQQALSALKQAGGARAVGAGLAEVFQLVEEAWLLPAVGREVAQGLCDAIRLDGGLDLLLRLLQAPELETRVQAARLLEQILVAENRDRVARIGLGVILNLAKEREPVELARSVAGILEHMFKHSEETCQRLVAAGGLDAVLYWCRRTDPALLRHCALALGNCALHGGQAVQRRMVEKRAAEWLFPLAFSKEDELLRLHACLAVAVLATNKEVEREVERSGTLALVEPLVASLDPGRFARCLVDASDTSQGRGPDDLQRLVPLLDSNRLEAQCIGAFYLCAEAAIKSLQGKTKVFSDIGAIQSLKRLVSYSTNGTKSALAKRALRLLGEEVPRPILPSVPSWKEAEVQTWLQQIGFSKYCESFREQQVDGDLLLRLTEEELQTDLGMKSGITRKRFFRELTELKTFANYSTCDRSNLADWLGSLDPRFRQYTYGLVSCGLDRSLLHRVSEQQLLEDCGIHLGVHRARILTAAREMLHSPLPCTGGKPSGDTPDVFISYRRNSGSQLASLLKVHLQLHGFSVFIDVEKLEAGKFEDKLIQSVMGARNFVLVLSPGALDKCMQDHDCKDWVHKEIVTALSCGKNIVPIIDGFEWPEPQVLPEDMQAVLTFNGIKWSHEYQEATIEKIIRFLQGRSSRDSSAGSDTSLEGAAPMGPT
Chain of Mitogen-activated protein kinase 7 (Homo sapiens) (Q13164 whole entry, looked up, the tested form may be a part): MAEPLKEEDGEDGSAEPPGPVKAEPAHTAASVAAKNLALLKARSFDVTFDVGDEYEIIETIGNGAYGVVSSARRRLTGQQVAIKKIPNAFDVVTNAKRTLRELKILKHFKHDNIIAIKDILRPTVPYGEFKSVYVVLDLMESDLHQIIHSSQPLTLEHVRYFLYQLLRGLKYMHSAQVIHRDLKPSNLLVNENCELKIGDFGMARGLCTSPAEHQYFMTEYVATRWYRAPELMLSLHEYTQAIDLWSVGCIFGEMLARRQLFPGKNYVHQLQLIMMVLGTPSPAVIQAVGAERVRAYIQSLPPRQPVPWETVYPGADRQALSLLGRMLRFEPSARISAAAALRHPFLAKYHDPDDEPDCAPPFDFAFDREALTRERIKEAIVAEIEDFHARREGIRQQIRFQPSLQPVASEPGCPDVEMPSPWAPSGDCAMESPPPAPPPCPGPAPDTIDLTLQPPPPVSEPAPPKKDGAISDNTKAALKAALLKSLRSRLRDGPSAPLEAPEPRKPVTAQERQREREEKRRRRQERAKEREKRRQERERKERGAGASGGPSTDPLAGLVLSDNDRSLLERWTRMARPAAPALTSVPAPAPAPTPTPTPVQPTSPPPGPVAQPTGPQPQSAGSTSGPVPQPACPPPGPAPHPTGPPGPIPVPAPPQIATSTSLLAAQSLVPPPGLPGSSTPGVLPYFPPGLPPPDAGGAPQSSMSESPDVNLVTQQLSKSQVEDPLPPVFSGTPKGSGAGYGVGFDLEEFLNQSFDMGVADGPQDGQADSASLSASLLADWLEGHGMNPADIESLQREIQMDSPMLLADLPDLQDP

As for `O=C(O)COc1ccc(Cl)cc1Cl`, the inhibition (as a rule, the drop in the measured response relative to a control, in per cent) in [1] is -20.1% (inactive). The red/green cell ratio (normalised) in [2] is 1.22 (inactive). In addition, the normalised cell number was 0.89 in assay [2] (setting [22]) and 1.08 in [2] (setting [23]).
Regarding `O=S1OCC2C(CO1)C1(Cl)C(Cl)=C(Cl)C2(Cl)C1(Cl)Cl` (configuration not stated), the inhibition in [1] was 5.97% (inactive).
`CC[C@H](C)C(=O)O[C@@H]1C[C@@]2(C)[C@H](c3ccoc3)OC(=O)C[C@]23OC2(C)O[C@@]34[C@H](OC(=O)C(C)C)C3(O)[C@@H](OC(=O)[C@@]5(C)O[C@@H]5C)C5(C)C[C@]3(O)[C@](C)([C@H]5CC(=O)OC)[C@@]14O2` (some centres not stated): the inhibition in assay [1] is 3.98% (inactive).
Consider `C=C(C)C(=O)/C(=C/C(=O)O)OC`, for which the inhibition in assay [1] was 12.8% (inactive).
Take `CC(C)CC(N(C)C)C1(c2ccc(Cl)cc2)CCC1` (configuration not stated): the fluorescence ratio in assay [3] was 1.01 (inactive) and 0.96 (inactive); in assay [6], 1.01 (inactive) and 0.95 (inactive). The inhibition is -0.22% (inactive) and -8.08% (inactive) in assay [4]; -1.97% (inactive) and 1.97% (inactive) in assay [5]; 14.3% (inactive) in assay [1]. Also, the compound was called inactive in [7], in assay [10], in [12], in [13], in assay [14] and in assay [15]. Also, the call in [16] and in [17] was inactive. The z-score was -0.0182 (inactive) in [7]; 0.37 (inactive) and 0.394 (inactive) in assay [18] (MELAS cybrid survival, CellTiter-Glo 48 h, stronger effect = higher value); 0.153 and 0.475 in assay [18] (Rieske KO mouse fibroblast survival, CellTiter-Glo 72 h); -1.39 (inactive) and -1.34 (inactive) and -2.03 (inactive) in [21]. For the same compound, the mean signal in assay [8] is 232 (inactive). Besides, the red/green cell ratio (normalised) in assay [2] was 1.04 (inactive). The results for the normalised cell number in assay [2] (setting [22]) and in [2] (setting [23]) were 0.98 and 1.02, respectively. Also, the activity remaining in assay [9] is 121% (inactive). For the same compound, in assay [11], the AC50 (commonly the midpoint of the concentration-response curve, whichever way the signal moves) was 23.5 µM (active). In addition, the remaining NAD in assay [19] was 10 nM (inactive). For the same compound, in assay [20], the luciferase signal was 60 AU (inactive).
